TMEM16A inh: inhibitors of mouse TMEM16A calcium-activated chloride channel; normalized B-score (activity score, 25-100; higher = stronger inhibition) at 10 µM; actives 1.2% (n = 310,000); AID 588511; Q8BHY3; HEK293 TMEM16A/YFP iodide influx fluorescence, ionomycin;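 active = ratio plate-corrected score three or more library SD toward inhibition, starting fluorescence score within five deviations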;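 note: score derived from kinetic fluorescence span divided by baseline fluorescence per well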
GPR7 antagonist: antagonists of human GPR7 (neuropeptides B/W receptor 1); P48145; GPR7-expressing cells, fluorescence antagonist assay; inhibition, % at 4.4 µM; actives 1.1% (n = 290,000); AID 1861; in the data active = inhibition above about 16%, passing the limit was not always enough;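 note: cells stimulated with the agonist NPW; 0% = agonist with vehicle and 100% = vehicle without agonist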
CHT inh: human CHT choline transport inhibition. B-score at 10 µM. CHT-expressing cells, membrane potential dye, choline response; stronger effect = lower value. actives 0.86% (n = 310,000). AID 488975;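 active = B-score over 3 SD under the library average, and starting fluorescence ratio not unusually high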;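 note: choline stimulus applied at its EC90 after an EC20 pre-addition; B-score computed on integrated fluorescence ratio after choline addition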
CHT allo act: allosterically activates the human high affinity choline transporter; B-score at 10 µM; actives 0.49% (n = 310,000); CHT-expressing cells, membrane potential dye, choline EC20; stronger effect = higher value; LV-AA mutant CHT in HEK293 cells;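 active = initial fluorescence not abnormally high and integrated response B-score, plate-corrected, over 3 SD above library mean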
ANO1 activ: mouse TMEM16A channel activation, primary screen; B-score at 10 µM; HEK293 TMEM16A/YFP-H148Q/I152L, iodide quench fluorescence; stronger effect = lower value; actives 0.3% (n = 340,000);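 active = fluorescence-ratio B-score plate-corrected deviation score at least 3 library SD below zero, with starting fluorescence score within 5 deviations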;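 note: channel opened by trigger with iodide after compound preincubation; score built on the fluorescence ratio of max minus min over baseline; more negative score means more quench and so TMEM16A activation or potentiation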
Kir21 inh: blocks the mouse Kir2.1 inward-rectifier potassium channel. HEK293-Kir2.1, FluxOR thallium flux fluorescence; stronger effect = lower value. B-score at 10 µM. actives 0.85% (n = 310,000);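 active = fluorescence ratio B-score at or below minus 3 SD of library scores, with starting-brightness B-score within 2 SD, cut at about -4.2 in these data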;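 note: channel flux triggered by added potassium and thallium sulfate stimulus; B-score of peak minus minimum fluorescence over baseline after thallium stimulus; more negative B-score means stronger Kir2.1 block with less thallium influx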
Target sequence (P35561 whole entry, looked up): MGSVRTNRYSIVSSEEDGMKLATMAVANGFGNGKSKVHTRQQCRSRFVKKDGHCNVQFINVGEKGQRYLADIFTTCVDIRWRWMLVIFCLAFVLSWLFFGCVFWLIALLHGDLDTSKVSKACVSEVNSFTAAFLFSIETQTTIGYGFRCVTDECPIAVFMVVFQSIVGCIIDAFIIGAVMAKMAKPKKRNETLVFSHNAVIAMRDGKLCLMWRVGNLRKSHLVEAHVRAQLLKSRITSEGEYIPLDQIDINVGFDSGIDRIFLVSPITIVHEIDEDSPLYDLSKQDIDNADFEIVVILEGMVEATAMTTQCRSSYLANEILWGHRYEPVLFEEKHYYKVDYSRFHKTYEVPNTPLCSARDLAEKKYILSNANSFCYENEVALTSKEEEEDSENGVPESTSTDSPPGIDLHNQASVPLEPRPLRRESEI
An asterisk follows results filed as active; i = inactive; . = not tested or not shown. A selection: hits, their analogues and other compounds. The true share with any hit is near 3.7%.

SMILES | TMEM16A inh | GPR7 antagonist | CHT inh | CHT allo act | ANO1 activ | Kir21 inh
CC(C)c1cc(C(=O)OCC(=O)NC(=O)NCc2ccco2)c(O)c(C(C)C)c1 | i | 17* | i | i | i | -1.5
O=S(=O)(c1ccccc1)N1CCCC1c1nc2ccccc2s1 (stereo not drawn) | i | -12 | i | i | i | -4.5*
COc1cc(C(=O)NCC(=O)NCC2COc3ccccc3O2)cc(OC)c1OC (stereo not drawn) | i | . | i | i | i | 0.75
O=C(CC1C(=O)NCCN1Cc1ccccc1)NCCCOc1cccnc1 (stereo not drawn) | i | -12 | i | i | i | 0.37
CCCCN(Cc1cccs1)S(=O)(=O)c1csc(C(N)=O)c1 | i | -20 | i | i | i | -7.8*
CCn1c(SCc2ccc(C#N)cc2)nnc1-c1cccc(Cl)c1 | i | 5 | i | i | i | -4.6*
Cc1cc(Cl)c(S(=O)(=O)NC(C(=O)O)C(C)C)cc1OCC(=O)NC1CCCCC1 (stereo not drawn) | i | -12 | i | i | i | 1.1
COCc1c(C(=O)Nc2nc(C)cs2)oc2ccccc12 | i | -15 | i | i | i | 1.1
c1ccc(-c2nnc(-c3ccccn3)nn2)nc1 | i | . | i | i | i | 0.2
COc1ccc(CCC(=O)N2CCCc3ccccc32)cc1 | i | -5 | i | i | i | -1.3
CCOC(=O)CSC1=C(C#N)C(=O)NC(c2ccc(OC)c(OC)c2)S1 (stereo not drawn) | 25* | -19 | i | i | i | 1.8
NCC(c1ccccc1)(c1ccccc1)c1ccccc1 | i | 8 | i | i | i | -4.8*
N#C/C(=N\Nc1cccc(C(F)(F)F)c1)C(=O)c1csc(-c2cccnc2)n1 | 100* | -10 | i | i | i | -0.08
Fc1ccccc1CSc1nncn1NCc1cccs1 | i | 19* | i | i | i | -2.4
O=S(CC(O)COCc1ccc(Cl)cc1)c1ccccn1 (stereo not drawn) | i | -6 | i | i | -8.1* | -0.12
c1ccc2c(NCCc3c[nH]c4ccccc34)c3ccccc3nc2c1 | i | 12 | i | i | i | -12*
CC(NCC(O)COC1CCC(C(C)(C)C)CC1)c1ccccc1 (stereo not drawn) | i | 13 | i | i | i | -8.6*
COc1cccc(OC(=O)c2cc3ccccc3oc2=O)c1 | i | 9 | i | i | i | 0.96
Cc1ccccc1Nc1c(-c2cccnc2)nc2ccc(Br)cn12 | i | -5 | i | i | i | 2.5
Brc1nnc2n1-c1ccccc1Sc1ccccc1-2 | i | -10 | i | i | i | -6*
OC(CNCc1ccc(F)cc1)(c1ccccc1)c1ccc(F)cc1 (stereo not drawn) | i | 9 | i | i | i | -6.5*
COc1cccc(CNc2ccc(S(N)(=O)=O)cc2)c1OCc1ccccc1F | i | -5 | i | i | i | -5.1*
CC1(c2nnc(Cc3ccccc3)o2)CC(c2ccccc2[N+](=O)[O-])=NO1 (stereo not drawn) | i | . | i | i | i | 0.22
CC(=O)Nc1ccc(N2C(=O)CSC2c2ccccc2[N+](=O)[O-])cc1 (stereo not drawn) | i | -18 | i | i | i | 0.52
COc1ccc(CCNC(=O)COC(=O)c2cc(S(=O)(=O)N3CCOCC3)ccc2C)cc1OC | . | . | . | . | i | .
SMILES | TMEM16A inh | GPR7 antagonist | CHT inh | CHT allo act | ANO1 activ | Kir21 inh
Cc1ccc(S(=O)(=O)N2CCC[C@H]2C(=O)OCC(=O)c2ccc3c(c2)NC(=O)CO3)cc1 | 25* | -11 | i | i | i | -2.4
COc1ccc(Cl)cc1C(=O)Nc1ccc(NC(C)=O)cc1 | i | -5 | i | i | i | 0.04
Cc1ccc(Cc2c(C)c(C#N)c3[nH]c4ccccc4n3c2=O)cc1 | i | -18 | i | i | i | 2.1
O=C(NCC(=O)N1CCN(c2ccccc2F)CC1)c1ccc(Br)o1 | i | . | i | i | i | 1.9
CCn1cc(CCC(=O)NC(C)c2ccccc2)c2ccccc21 (stereo not drawn) | i | 7 | i | i | i | -6.1*
Cc1ccc(S(=O)(=O)N(C)CC(=O)O/N=C(\N)c2cccc(Br)c2)cc1 | i | -11 | i | i | -14* | -0.72
O=C(CNC(=O)C1COc2ccccc2O1)Nc1ccc(F)c(F)c1 (stereo not drawn) | . | . | . | . | i | .
C(#CCN1CCCC1)CC(c1ccccc1)c1ccccc1 | i | 8 | i | i | i | -10*
CS(=O)(=O)N1CCc2cc(C(=O)Nc3ccc(COCC(F)(F)F)cc3)ccc21 | i | -7 | i | i | i | -1.6
O=[N+]([O-])c1cccc(C2(O)COc3ccccc3O2)c1 (stereo not drawn) | i | -5 | i | i | i | 0.63
COc1ccc(Nc2nc(N)nc(CN3CCC(Cc4ccccc4)CC3)n2)cc1 | i | -3 | i | i | i | -4.4*
CCC(=O)N(Cc1cc2ccc(C)cc2[nH]c1=O)c1ccccc1OC | i | -11 | i | i | i | -1.3
COc1ccc(Cc2nc(C(=O)Nc3ccc(Cl)cc3)cs2)cc1 | 100* | -4 | i | i | i | 0.18
O=C(O)CN1C(=O)/C(=C\c2cc([N+](=O)[O-])ccc2OCc2ccccc2Cl)SC1=S | i | -20 | -6.2* | i | i | -0.74
Cc1ccc(N(C(=O)Nc2ccccc2)C2=NCCC2)cc1 | i | 14 | i | i | i | 0.79
CC(Sc1nncn1C)C(=O)Nc1ccc2ccccc2c1 (stereo not drawn) | . | . | . | . | i | .
CC(Oc1ccc(Cl)cc1)C(=O)N1CCCc2ccccc21 (stereo not drawn) | i | -16 | i | i | i | -5.7*
C[C@H](CO)N1C[C@H](C)[C@@H](CN(C)Cc2ccc3c(c2)OCO3)Oc2ccc(NS(C)(=O)=O)cc2C1=O | . | . | . | . | i | .
CCOC(=O)CSc1nnc(NC(=O)c2cccc(S(=O)(=O)N3CCCCCC3)c2)s1 | 25* | 21 | i | i | i | -0.01
Cc1cc(C)c(OCCCCNCc2ccccc2)c(Cl)c1 | i | 0 | i | i | i | -12*
Cc1ccc(OCCCCCCN2CCNCC2)c(Br)c1 | i | . | i | i | i | -5.6*
Cc1cc(/C=N/NC(=O)c2cccs2)c(C)n1-c1ccccc1 | i | -3 | i | i | i | 1.1

Screening results (PubChem)
